Experimental data as given in the supplement of paper PMC10849652.
Targets with a hit are over-represented here; the source holds about 8,800 in all. About 0.5% of all pairs of compound and target were hits.

Tests used:
Assay in all cases: log2 fold change, soluble protein after heating vs DMSO (PISA); higher = thermal stabilisation; K562 lysate, 10 uM; active = over 0.2 and 3.5 SD of the protein, either way, in both replicates (recomputed)
erlotinib = compound: C#Cc1cccc(Nc2ncnc3cc(OCCOC)c(OCCOC)cc23)c1 [erlotinib]
Procedure, shortened: (§1)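 Quantification was by TMTpro 16plex LC-MS/MS with equalised channel sums, applied to the supernatant after 21,000xg for 90 min. Samples were crude K562 extract at 1 mg/mL protein in PBS pH 7.4 with 1 mM MgCl2, treated with 10 μM compound for 30 min, heated for 3 min across 48°C-58°C, pooled and brought to 0.5% NP-40 at 4°C. Values are log-two fold changes in thermal stability relative to solvent controls, from duplicates.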

[1] = compound: C/C(=N\NC(=O)C1=CC(=CC=C1)S(=O)(=O)N2CCOCC2)/C3=C(C=CC(=C3)Cl)O
Procedure, shortened: as §1

[2] = compound: C1=CC(=CC=C1C2=NC3=C(N2)C=C(C=C3)C(=O)N)OC4=CC=C(C=C4)Cl
Procedure, shortened: as §1

[3] = compound: C1=CC2=C(C=CC(=C2)/C=C\3/C(=O)NC(=NCC4=CC=CS4)S3)N=C1
Procedure, shortened: as §1

[4] = compound: C1=CC2=NC=CN=C2C=C1/C=C/3\C(=O)NC(=O)S3
Procedure, shortened: as §1

[5] = compound: C1=CC=C(C=C1)C2=NC(=C(N2)C3=CC=NC=C3)C4=CC(=C(C=C4)Cl)O
Procedure, shortened: as §1

[6] = compound: C1=CC=C2C(=C1)C3=NNC4=CC=CC(=C43)C2=O
Procedure, shortened: as §1

[7] = compound: C1CCN(C1)C(=O)NC2=CC=CC(=C2)NC3=NC=C(C(=N3)NCCC4=CN=CN4)Br
Procedure, shortened: as §1

[8] = compound: C1CN(CCC1(CC2=CC=C(C=C2)Cl)N)C3=NC=NC4=C3C=CN4
Procedure, shortened: as §1

IRAK-1-4 Inhibitor I = compound: C1COCCN1CCN2C3=CC=CC=C3N=C2NC(=O)C4=CC(=CC=C4)[N+](=O)[O-] [IRAK-1-4 Inhibitor I]
Procedure, shortened: as §1

ibrutinib = compound: C=CC(=O)N1CCC[C@@H](n2nc(-c3ccc(Oc4ccccc4)cc3)c3c(N)ncnc32)C1 [ibrutinib]
Procedure, shortened: as §1

[9] = compound: CC(=O)c1cnc2ccc(-c3cc(Cl)c(O)c(Cl)c3)nc2c1N[C@H]1CC[C@H](CN(C)C)CC1
Procedure, shortened: as §1

ralimetinib = compound: CC(C)(C)Cn1c(N)nc2ccc(-c3[nH]c(C(C)(C)C)nc3-c3ccc(F)cc3)nc21 [ralimetinib]
Procedure, shortened: as §1

[10] = compound: CC(C)(O)CC(=O)NCCn1ccc2ncnc(Nc3ccc(Oc4cccc(C(F)(F)F)c4)c(Cl)c3)c21
Procedure, shortened: as §1

[11] = compound: CC(C)C1=C2N=C(C=C(N2N=C1)NCC3=CC=CC=C3)NCCCCCCN
Procedure, shortened: as §1

[12] = compound: CC1=C(C(CC(=O)N1)C2=CC=C(C=C2)C(F)(F)F)C(=O)NC3=C(C=C4C(=C3)C=NN4)F
Procedure, shortened: as §1

[13] = compound: CC1=C(C2=C(C=C1)C(=O)C3=CC=CC=C3N2CCCN)C
Procedure, shortened: as §1

[14] = compound: CC1=C(C=C(C=C1)NC(=O)C2=CC(=CC=C2)C(C)(C)C#N)NC3=CC4=C(C=C3)N=CN(C4=O)C
Procedure, shortened: as §1

[15] = compound: CC1=C(C=C(C=C1)NC(=O)C2=CC(=CC=C2)N(C)C)NC(=O)C3=CC=C(C=C3)O
Procedure, shortened: as §1

[16] = compound: CC1=CC=C(C=C1)SC2=C3C=C(SC3=CN=C2)C(=O)N
Procedure, shortened: as §1

Measured: log2 fold change

TOE1 (UniProt Q96GM8)
inactive: erlotinib -0.035 | [1] -0.064 | [2] 0.006 | [3] 0.036 | [4] 0.054 | [5] -0.021 | [6] -0.024 | [7] 0 | [8] -0.035 | IRAK-1-4 Inhibitor I -0.021 | ibrutinib 0.011 | [9] -0.001 | ralimetinib 0.007 | [10] 0.003 | [11] 0.008 | [12] -0.061 | [13] -0.023 | [14] -0.02 | [15] 0.014 | [16] 0.011

TCP11L1 (UniProt Q9NUJ3)
Sequence of UniProt Q9NUJ3 (Q9NUJ3 whole entry, looked up): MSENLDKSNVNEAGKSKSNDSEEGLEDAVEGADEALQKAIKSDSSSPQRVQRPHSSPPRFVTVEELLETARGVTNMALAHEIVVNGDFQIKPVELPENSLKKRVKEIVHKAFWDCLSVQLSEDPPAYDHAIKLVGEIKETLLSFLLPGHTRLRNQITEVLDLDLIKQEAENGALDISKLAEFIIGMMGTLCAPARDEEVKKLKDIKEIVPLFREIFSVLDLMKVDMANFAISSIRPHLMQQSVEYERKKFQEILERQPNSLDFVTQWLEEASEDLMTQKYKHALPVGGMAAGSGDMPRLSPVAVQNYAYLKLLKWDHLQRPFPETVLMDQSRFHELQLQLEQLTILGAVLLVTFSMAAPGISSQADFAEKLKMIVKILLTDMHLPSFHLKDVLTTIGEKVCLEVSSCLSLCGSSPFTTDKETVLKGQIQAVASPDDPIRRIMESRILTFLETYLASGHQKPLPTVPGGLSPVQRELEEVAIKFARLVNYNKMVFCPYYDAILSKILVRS
inactive: erlotinib 0.082 | [1] 0.032 | [2] 0.032 | [3] 0.033 | [4] -0.053 | [5] 0.075 | [6] -0.069 | [7] -0.005 | [8] 0.094 | IRAK-1-4 Inhibitor I 0.001 | ibrutinib 0.026 | [9] -0.033 | ralimetinib -0.093 | [10] -0.061 | [11] -0.045 | [12] -0.032 | [13] -0.052 | [14] -0.008 | [15] 0.02 | [16] -0.008

TMEM167B (UniProt Q9NRX6)
Sequence of UniProt Q9NRX6 (Q9NRX6 whole entry, looked up): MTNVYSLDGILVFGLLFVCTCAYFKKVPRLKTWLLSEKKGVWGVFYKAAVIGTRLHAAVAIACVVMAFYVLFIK
inactive: erlotinib -0.061 | [1] -0.016 | [2] -0.006 | [3] -0.042 | [4] -0.044 | [5] -0.002 | [6] 0.013 | [7] -0.056 | [8] 0.036 | IRAK-1-4 Inhibitor I -0.014 | ibrutinib 0.019 | [9] -0.02 | ralimetinib 0.015 | [10] 0.001 | [11] -0.02 | [12] -0.058 | [14] 0.021 | [15] 0.035 | [16] -0.033

TTF2 (UniProt Q9UNY4)
Sequence of UniProt Q9UNY4 (Q9UNY4 whole entry, looked up): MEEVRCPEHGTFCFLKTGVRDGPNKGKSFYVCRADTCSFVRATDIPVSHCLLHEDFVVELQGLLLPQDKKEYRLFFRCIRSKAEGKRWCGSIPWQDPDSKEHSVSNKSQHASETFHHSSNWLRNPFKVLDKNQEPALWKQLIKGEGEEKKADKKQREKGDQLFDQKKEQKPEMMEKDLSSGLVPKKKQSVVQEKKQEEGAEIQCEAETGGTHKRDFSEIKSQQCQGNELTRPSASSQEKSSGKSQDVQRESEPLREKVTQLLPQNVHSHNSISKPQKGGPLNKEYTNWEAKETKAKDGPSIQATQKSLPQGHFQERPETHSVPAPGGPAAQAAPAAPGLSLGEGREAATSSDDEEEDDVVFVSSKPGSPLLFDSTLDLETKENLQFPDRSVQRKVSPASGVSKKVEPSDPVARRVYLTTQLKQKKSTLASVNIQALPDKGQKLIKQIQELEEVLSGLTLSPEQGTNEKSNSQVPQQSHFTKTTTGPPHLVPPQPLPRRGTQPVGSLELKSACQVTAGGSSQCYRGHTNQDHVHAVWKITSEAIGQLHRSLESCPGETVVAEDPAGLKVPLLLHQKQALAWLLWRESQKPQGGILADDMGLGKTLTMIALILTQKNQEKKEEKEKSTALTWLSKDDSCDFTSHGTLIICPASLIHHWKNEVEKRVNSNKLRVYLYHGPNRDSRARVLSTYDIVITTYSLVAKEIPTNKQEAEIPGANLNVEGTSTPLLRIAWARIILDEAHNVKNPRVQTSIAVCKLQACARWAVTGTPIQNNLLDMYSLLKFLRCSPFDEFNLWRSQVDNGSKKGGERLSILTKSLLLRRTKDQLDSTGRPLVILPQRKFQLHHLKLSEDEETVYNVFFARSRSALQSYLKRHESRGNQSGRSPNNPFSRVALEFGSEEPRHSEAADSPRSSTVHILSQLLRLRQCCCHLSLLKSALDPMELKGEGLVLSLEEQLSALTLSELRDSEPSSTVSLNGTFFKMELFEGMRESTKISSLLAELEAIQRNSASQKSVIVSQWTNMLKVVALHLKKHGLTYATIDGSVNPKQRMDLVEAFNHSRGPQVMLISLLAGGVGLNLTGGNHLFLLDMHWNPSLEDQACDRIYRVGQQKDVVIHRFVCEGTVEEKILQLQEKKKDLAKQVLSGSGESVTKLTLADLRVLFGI
inactive: erlotinib 0.043 | [1] -0.003 | [2] 0.063 | [3] -0.001 | [4] -0.026 | [5] 0.042 | [6] -0.046 | [7] 0.039 | [8] 0.032 | IRAK-1-4 Inhibitor I -0.006 | ibrutinib 0.003 | [9] -0.121 | ralimetinib 0.035 | [10] -0.006 | [11] -0.02 | [12] 0.037 | [13] -0.084 | [14] -0.058 | [15] -0.018 | [16] -0.115

TFAP4 (UniProt Q01664)
Sequence of UniProt Q01664 (Q01664 whole entry, looked up): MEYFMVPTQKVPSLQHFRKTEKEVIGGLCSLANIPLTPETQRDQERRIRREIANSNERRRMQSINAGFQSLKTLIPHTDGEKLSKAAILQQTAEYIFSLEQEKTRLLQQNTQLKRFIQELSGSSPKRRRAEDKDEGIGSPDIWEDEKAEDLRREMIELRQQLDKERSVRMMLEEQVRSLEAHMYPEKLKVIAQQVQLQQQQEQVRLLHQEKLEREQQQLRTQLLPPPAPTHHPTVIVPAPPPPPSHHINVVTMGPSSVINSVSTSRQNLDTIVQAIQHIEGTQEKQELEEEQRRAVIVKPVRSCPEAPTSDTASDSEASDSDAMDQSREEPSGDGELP
inactive: erlotinib -0.063 | [1] -0.042 | [2] 0.017 | [3] -0.025 | [4] 0.018 | [5] -0.09 | [6] 0.055 | [7] 0.135 | [8] -0.016 | IRAK-1-4 Inhibitor I -0.061 | ibrutinib 0.057 | [9] 0.141 | ralimetinib 0.004 | [10] -0.26 | [11] -0.109 | [12] 0.046 | [14] 0.058 | [15] 0.038 | [16] 0.07

TFPI (UniProt P10646)
Sequence of UniProt P10646 (P10646 whole entry, looked up): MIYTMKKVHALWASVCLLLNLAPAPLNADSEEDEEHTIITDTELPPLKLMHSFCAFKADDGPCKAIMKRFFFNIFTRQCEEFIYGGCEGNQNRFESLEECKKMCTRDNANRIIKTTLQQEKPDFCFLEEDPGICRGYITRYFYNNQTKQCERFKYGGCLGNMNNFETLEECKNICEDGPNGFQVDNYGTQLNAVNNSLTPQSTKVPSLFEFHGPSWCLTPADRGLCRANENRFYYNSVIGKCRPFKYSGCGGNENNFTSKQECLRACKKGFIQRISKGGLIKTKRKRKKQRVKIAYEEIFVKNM
inactive: erlotinib -0.069 | [1] 0.093 | [2] 0.011 | [3] 0.089 | [4] -0.141 | [5] -0.02 | [6] -0.232 | [7] -0.096 | [8] 0.065 | IRAK-1-4 Inhibitor I 0.003 | ibrutinib 0.024 | [9] 0.035 | ralimetinib 0.046 | [10] -0.003 | [11] -0.011 | [12] -0.042 | [14] 0.021 | [15] -0.027 | [16] 0.073

UBL5 (UniProt Q9BZL1)
Sequence of UniProt Q9BZL1 (Q9BZL1 whole entry, looked up): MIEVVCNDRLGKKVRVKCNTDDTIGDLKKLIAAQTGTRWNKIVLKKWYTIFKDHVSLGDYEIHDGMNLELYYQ
inactive: erlotinib 0 | [1] 0.002 | [2] -0.02 | [3] 0.011 | [4] -0.079 | [5] 0 | [6] 0.049 | [7] 0.029 | [8] 0.004 | IRAK-1-4 Inhibitor I -0.062 | ibrutinib 0.052 | ralimetinib -0.029 | [10] 0.04 | [11] -0.003 | [12] -0.056 | [13] 0.032 | [14] 0.038 | [15] 0.037

UBXN2B (UniProt Q14CS0)
Sequence of UniProt Q14CS0 (Q14CS0 whole entry, looked up): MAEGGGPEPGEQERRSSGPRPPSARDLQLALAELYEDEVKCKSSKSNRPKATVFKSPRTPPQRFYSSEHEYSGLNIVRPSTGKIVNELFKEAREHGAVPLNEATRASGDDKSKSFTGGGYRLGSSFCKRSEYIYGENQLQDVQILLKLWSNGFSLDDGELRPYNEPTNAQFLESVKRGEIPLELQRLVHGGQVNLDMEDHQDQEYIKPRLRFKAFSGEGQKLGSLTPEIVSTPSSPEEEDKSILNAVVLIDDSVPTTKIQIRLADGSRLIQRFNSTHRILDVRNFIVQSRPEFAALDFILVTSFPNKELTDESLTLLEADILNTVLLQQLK
inactive: erlotinib -0.008 | [1] -0.079 | [2] 0.073 | [3] -0.045 | [4] -0.01 | [5] -0.062 | [6] 0.149 | [7] -0.04 | [8] -0.046 | IRAK-1-4 Inhibitor I -0.028 | ibrutinib 0.108 | [9] 0.19 | ralimetinib 0.087 | [10] -0.075 | [11] 0.002 | [12] -0.189 | [13] -0.192 | [15] 0.022 | [16] -0.011

TBC1D20 isoform 3 (UniProt Q96BZ9)
Sequence of UniProt Q96BZ9 (Q96BZ9 whole entry, looked up): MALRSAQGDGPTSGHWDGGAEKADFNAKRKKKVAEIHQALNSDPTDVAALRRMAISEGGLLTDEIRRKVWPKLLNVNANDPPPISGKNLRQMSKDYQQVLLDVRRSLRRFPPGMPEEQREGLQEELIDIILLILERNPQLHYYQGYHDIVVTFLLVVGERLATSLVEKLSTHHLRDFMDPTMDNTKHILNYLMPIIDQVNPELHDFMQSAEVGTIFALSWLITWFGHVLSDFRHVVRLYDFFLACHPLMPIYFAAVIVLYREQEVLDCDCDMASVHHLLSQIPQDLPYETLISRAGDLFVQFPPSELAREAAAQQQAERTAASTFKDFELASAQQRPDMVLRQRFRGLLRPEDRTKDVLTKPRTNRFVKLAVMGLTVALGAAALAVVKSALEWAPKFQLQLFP
inactive: erlotinib -0.073 | [1] 0.142 | [2] -0.113 | [3] 0.043 | [4] 0.117 | [5] -0.038 | [6] -0.018 | [7] 0.033 | [8] 0.023 | IRAK-1-4 Inhibitor I 0.132 | ibrutinib 0.078 | [9] -0.016 | ralimetinib 0.001 | [10] -0.14 | [11] -0.082 | [13] 0.05 | [14] -0.171 | [15] 0.019 | [16] -0.005

UCHL5 (UniProt Q5LJA9)
inactive: erlotinib -0.052 | [1] 0.084 | [2] 0.005 | [3] -0.024 | [4] -0.032 | [5] 0.016 | [6] -0.045 | [7] 0.035 | [8] 0.006 | IRAK-1-4 Inhibitor I 0.054 | ibrutinib 0.009 | [9] 0.078 | ralimetinib -0.007 | [10] -0.113 | [11] 0.044 | [13] 0 | [14] 0.012 | [15] 0.035 | [16] 0.01

TNKS (UniProt O95271)
inactive: erlotinib 0.064 | [1] -0.024 | [2] -0.036 | [3] -0.005 | [5] 0.052 | [6] -0.01 | [7] -0.061 | [8] -0.02 | IRAK-1-4 Inhibitor I -0.073 | [9] 0.038 | ralimetinib -0.04 | [10] 0.022 | [11] -0.045 | [12] -0.001 | [13] -0.076 | [14] 0.004 | [15] 0.006 | [16] 0.124

TTLL12 (UniProt V9GY16)
inactive: erlotinib 0.144 | [1] 0.13 | [2] -0.193 | [3] -0.05 | [4] 0.074 | [5] -0.061 | [6] -0.072 | [7] -0.167 | [8] 0.128 | IRAK-1-4 Inhibitor I 0.229 | ibrutinib -0.32 | ralimetinib -0.339 | [10] -0.165 | [11] -0.333 | [14] 0.031 | [15] -0.009

TFIP11 (UniProt Q9UBB9)
inactive: erlotinib -0.026 | [1] -0.099 | [2] -0.082 | [3] -0.025 | [4] -0.027 | [5] 0.023 | [6] -0.036 | [7] -0.008 | [8] 0.074 | IRAK-1-4 Inhibitor I -0.016 | ibrutinib 0.059 | [9] 0.001 | ralimetinib 0.023 | [10] 0.008 | [11] -0.022 | [12] 0 | [13] -0.034 | [14] 0.016 | [15] 0.031 | [16] -0.003

TUBB4A (UniProt M0QYM7)
inactive: erlotinib -0.017 | [1] -0.063 | [2] 0.071 | [3] -0.015 | [4] -0.322 | [5] 0.044 | [6] -0.097 | [7] -0.038 | [8] -0.027 | IRAK-1-4 Inhibitor I 0.025 | ibrutinib 0.092 | [9] 0.049 | ralimetinib 0.103 | [10] -0.117 | [11] 0.005 | [12] -0.102 | [14] 0.13 | [15] 0.102 | [16] 0.024

TDRD3 isoform 3 (UniProt Q9H7E2)
inactive: erlotinib 0.051 | [1] -0.029 | [2] -0.019 | [3] 0.086 | [4] 0.005 | [5] 0.257 | [6] -0.085 | [7] -0.059 | [8] 0 | IRAK-1-4 Inhibitor I 0.051 | ibrutinib -0.03 | [9] 0.009 | ralimetinib -0.094 | [10] 0.01 | [11] -0.018 | [12] -0.073 | [13] -0.004 | [14] 0 | [15] -0.102 | [16] 0.026

TUBGCP3 (UniProt Q96CW5)
Sequence of UniProt Q96CW5 (Q96CW5 whole entry, looked up): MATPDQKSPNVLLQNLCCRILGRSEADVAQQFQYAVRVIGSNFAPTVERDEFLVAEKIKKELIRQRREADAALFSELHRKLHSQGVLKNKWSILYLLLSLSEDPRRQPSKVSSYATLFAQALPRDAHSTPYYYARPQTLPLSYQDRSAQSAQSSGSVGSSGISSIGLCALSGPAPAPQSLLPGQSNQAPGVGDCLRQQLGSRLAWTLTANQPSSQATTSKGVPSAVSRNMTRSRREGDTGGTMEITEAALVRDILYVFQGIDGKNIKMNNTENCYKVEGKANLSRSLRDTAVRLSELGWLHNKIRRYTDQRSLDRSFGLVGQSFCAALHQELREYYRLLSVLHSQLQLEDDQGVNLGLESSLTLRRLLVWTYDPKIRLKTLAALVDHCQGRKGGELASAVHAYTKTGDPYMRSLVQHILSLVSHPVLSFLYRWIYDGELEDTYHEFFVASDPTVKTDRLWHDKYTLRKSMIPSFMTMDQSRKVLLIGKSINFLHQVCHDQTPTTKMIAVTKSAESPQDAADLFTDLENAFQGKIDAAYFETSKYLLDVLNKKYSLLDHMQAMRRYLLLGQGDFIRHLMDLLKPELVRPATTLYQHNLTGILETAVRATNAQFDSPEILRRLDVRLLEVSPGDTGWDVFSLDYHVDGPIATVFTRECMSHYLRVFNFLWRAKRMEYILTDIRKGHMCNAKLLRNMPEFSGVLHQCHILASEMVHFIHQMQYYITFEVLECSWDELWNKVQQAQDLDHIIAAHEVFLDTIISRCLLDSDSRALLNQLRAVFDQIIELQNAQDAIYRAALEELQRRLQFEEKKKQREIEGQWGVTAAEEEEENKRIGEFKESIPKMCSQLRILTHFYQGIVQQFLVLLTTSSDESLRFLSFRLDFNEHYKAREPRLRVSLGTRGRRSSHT
inactive: erlotinib -0.035 | [1] 0.021 | [2] -0.054 | [3] 0.044 | [4] 0.02 | [5] -0.039 | [6] 0.012 | [7] -0.044 | [8] -0.019 | IRAK-1-4 Inhibitor I -0.054 | ibrutinib -0.007 | [9] 0.018 | ralimetinib 0.03 | [10] 0.045 | [11] -0.039 | [12] 0.003 | [13] -0.037 | [14] 0.004 | [15] 0.106 | [16] 0.028

TGFBRAP1 (UniProt Q8WUH2)
Sequence of UniProt Q8WUH2 (Q8WUH2 whole entry, looked up): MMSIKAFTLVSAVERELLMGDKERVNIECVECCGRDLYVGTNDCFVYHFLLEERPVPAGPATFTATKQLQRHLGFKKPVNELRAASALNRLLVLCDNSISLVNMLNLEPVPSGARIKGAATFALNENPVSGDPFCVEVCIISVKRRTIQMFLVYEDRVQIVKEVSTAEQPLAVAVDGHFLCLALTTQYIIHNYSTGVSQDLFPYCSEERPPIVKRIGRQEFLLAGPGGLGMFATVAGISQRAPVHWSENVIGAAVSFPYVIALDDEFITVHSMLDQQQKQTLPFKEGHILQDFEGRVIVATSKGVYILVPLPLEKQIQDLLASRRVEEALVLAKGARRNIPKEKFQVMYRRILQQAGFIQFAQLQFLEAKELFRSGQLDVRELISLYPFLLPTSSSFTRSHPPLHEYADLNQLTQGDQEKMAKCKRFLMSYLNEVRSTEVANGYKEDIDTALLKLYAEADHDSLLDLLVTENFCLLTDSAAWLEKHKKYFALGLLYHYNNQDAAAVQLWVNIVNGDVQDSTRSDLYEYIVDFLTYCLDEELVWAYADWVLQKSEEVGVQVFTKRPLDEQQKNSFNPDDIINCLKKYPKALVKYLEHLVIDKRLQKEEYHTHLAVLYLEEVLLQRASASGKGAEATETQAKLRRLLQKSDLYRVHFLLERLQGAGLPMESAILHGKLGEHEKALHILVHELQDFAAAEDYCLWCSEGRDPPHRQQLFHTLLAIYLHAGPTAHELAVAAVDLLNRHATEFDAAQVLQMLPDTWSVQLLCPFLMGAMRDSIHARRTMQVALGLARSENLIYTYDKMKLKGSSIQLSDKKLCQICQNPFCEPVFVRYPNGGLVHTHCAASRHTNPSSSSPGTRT
inactive: erlotinib 0.015 | [1] 0.057 | [2] -0.016 | [3] -0.002 | [4] -0.018 | [5] -0.02 | [6] -0.056 | [7] 0.023 | [8] 0.006 | IRAK-1-4 Inhibitor I -0.026 | ibrutinib 0.002 | [9] 0.022 | ralimetinib 0.011 | [10] 0.025 | [11] -0.014 | [12] 0.007 | [13] 0.015 | [14] -0.005 | [15] 0.009 | [16] -0.012
